We go through 86 sequences from publication PMC10668032, “Altered binding affinity of SIX1-Q177R correlates with enhanced WNT5A and WNT pathway effector expression in Wilms tumor”.

The full ranking holds about 33,000 sequences; the median of “e-score” is about -0.05, and the highest 2% start at about 0.38. The entries come from a sample that favours the highest values as a whole.

For this experiment, the target named is T1, SIX1-Q177R homeodomain (human, UniProt Q15475 108-198, Q177R).
T1 sequence: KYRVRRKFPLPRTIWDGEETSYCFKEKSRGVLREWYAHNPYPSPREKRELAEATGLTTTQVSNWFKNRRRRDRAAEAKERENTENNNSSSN
The experiment is described as follows: universal protein binding microarray; Universal all-10-mer PBM (8x60K, AMADID 030236), 300 nM GST-tagged protein, Alexa Fluor 488 anti-GST; buffer, salt, pH and temperature not stated (as in Berger); high values mean tight binding. The following applies: protein: ivt; tags: N-terminal GST; dsDNA, one strand shown. Summed up:
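After in vitro transcription/translation, GST-tagged homeodomains were quantified against a recombinant GST standard curve by anti-GST western blot. They were then placed in duplicate at 300 nM final concentration on universal 'all 10-mer' protein binding microarrays of 8×60K format.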
Take CCCCCTAC: the binding signal is 0.267 ± 0.031 E-score. Then ACCACCGC, with 0.199 ± 0.00668 E-score; and GAGGTGTA, with 0.466 ± 0.00775 E-score; and ACACGATC, with 0.385 ± 0.00771 E-score. The figure for ACACACCT is 0.386 ± 0.00817 E-score. Then CGAACGGA, with 0.21 ± 0.0321 E-score. On to ACACCTAC, for which the binding signal stood at 0.4555 ± 0.00215 E-score. Turning to CGCAAACA, the binding signal turned out to be 0.181 ± 0.0196 E-score.

For ACACACAT, the binding signal worked out at 0.201 ± 0.0773 E-score.

As for CACTCCCG, the binding signal is 0.1824 ± 0.000608 E-score.

Regarding GAGATGTA, the binding signal turned out to be 0.1954 ± 0.000318 E-score. For CACCGCTC, the binding signal was determined as 0.27 ± 0.013 E-score.

CCCCAACA: the binding signal stood at 0.278 ± 0.00752 E-score. Then ACACTGGT, with 0.4256 ± 0.00135 E-score. In the case of ACTCCTGA, the binding signal turned out to be 0.206 ± 0.00412 E-score. As to CAATAGTG, the binding signal is 0.17 ± 0.0397 E-score. As to GTATCCAA, the binding signal amounted to 0.292 ± 0.0191 E-score. For ACTTCTTA, the binding signal is 0.183 ± 0.0236 E-score.

GAACGACA: the binding signal was found to be 0.238 ± 0.0152 E-score. Then CCCACGGA, with 0.161 ± 0.00447 E-score; and ATACGCGA, with 0.151 ± 0.036 E-score; and ACTCCCCG, with 0.191 ± 0.00694 E-score. As to ACCCCAGC, the binding signal was 0.235 ± 0.0628 E-score. Then TGGGGTAA, with 0.26 ± 0.0142 E-score; and GGGAACCC, with 0.184 ± 0.0515 E-score. Then CGCACACA, with 0.16 ± 0.0759 E-score. The figure for TATCGACA is 0.212 ± 0.0495 E-score; for ACCCCCGC it is 0.318 ± 0.046 E-score. AGCGTGTC: the binding signal came to 0.393 ± 0.00925 E-score.

AGACCCCG: the binding signal is 0.281 ± 0.0369 E-score. Consider CCTGACAC, for which the binding signal came out at 0.452 ± 0.00834 E-score. The figure for CTAGCAAA is 0.173 ± 0.0314 E-score. In the case of ACGAGTTA, the binding signal came to 0.205 ± 0.00221 E-score. Then ACTACCCC, with 0.267 ± 0.00871 E-score.

As to ACACATGC, the binding signal came to 0.176 ± 0.0202 E-score. The figure for CACAGTGG is 0.16 ± 0.0343 E-score.

GCTGTACA: the binding signal worked out at 0.208 ± 0.0271 E-score. Then ACTCCGGA, with 0.204 ± 0.0189 E-score; and ACCAGTAC, with 0.151 ± 0.0205 E-score; and ACACCGTG, with 0.472 ± 0.00577 E-score. Then ATGATACC, with 0.335 ± 0.0146 E-score; and CTATTACA, with 0.215 ± 0.023 E-score; and ACTCCAAG, with 0.2 ± 0.00662 E-score.

For the sequence CCCGTCTC, the binding signal stood at 0.239 ± 0.00285 E-score. ACCCCGCT: the binding signal stood at 0.209 ± 0.0248 E-score. The figure for ATACCGCG is 0.238 ± 0.0151 E-score. The figure for GCCAACAC is 0.3693 ± 0.00257 E-score; for ACTCCGAT it is 0.182 ± 0.0265 E-score. For the sequence GGTGGGTA, the binding signal worked out at 0.165 ± 0.0261 E-score.

With CTCAGACA, the binding signal was found to be 0.189 ± 0.00366 E-score.

As for ACCCAAGT, the binding signal was determined as 0.157 ± 0.00998 E-score.

ACACCTGG: the binding signal came to 0.448 ± 0.00897 E-score. The figure for GCACCCCC is 0.311 ± 0.046 E-score; for CCGTGGTA it is 0.166 ± 0.0401 E-score.

As for AGCACCGA, the binding signal is 0.197 ± 0.00674 E-score. Consider CACCCCTA, for which the binding signal came out at 0.283 ± 0.00661 E-score.

As to GCGTGATA, the binding signal was determined as 0.173 ± 0.0569 E-score. Then CGAGTGTC, with 0.415 ± 0.00743 E-score; and CCGTGTAA, with 0.44 ± 0.0102 E-score. The figure for TACTGACA is 0.22 ± 0.0513 E-score; for ACAACACT it is 0.35 ± 0.00607 E-score.

In the case of AGTGTGAG, the binding signal was found to be 0.208 ± 0.00245 E-score. With GGCACCCC, the binding signal stood at 0.158 ± 0.0472 E-score. For AGGAACAC, the binding signal was 0.394 ± 0.0134 E-score. Turning to ACGGAACA, the binding signal was determined as 0.212 ± 0.00638 E-score. Then ACACCGAG, with 0.4783 ± 0.00449 E-score; and GTAAGCAC, with 0.189 ± 0.00735 E-score; and CCACTCGC, with 0.222 ± 0.00987 E-score. Then CACCCGGC, with 0.36 ± 0.0229 E-score; and CCGAACCG, with 0.175 ± 0.0143 E-score. Then ACCCAGTA, with 0.175 ± 0.0267 E-score; and AGTACACG, with 0.4259 ± 0.00113 E-score.

Take ACTATACA: the binding signal turned out to be 0.238 ± 0.0193 E-score. The figure for ACGTAATC is 0.186 ± 0.0139 E-score; for GAGACACA it is 0.241 ± 0.0428 E-score.

Regarding AGTGTTAT, the binding signal turned out to be 0.395 ± 0.041 E-score. The figure for ACACGCTG is 0.389 ± 0.00589 E-score.

For GCATAAAC, the binding signal amounted to 0.184 ± 0.0176 E-score. The figure for AAGTACAC is 0.425 ± 0.0204 E-score. On to ACCTGGAG, for which the binding signal was determined as 0.222 ± 0.0157 E-score.

In the case of GGATCCCA, the binding signal is 0.235 ± 0.0247 E-score. The figure for ACGAGCAC is 0.226 E-score; for CACTAATC it is 0.172 ± 0.0411 E-score; for ACCCAGGG it is 0.201 ± 0.0184 E-score. As to ACGCCCAG, the binding signal is 0.1915 ± 0.000269 E-score. The figure for CAGATACA is 0.313 ± 0.0113 E-score.
